Measurements from PubChem BioAssay AID624256 (NMMLSC, 2012).
Hit rate of the full screen: of about 360,000 compounds, about 3,700 (1%) were called active. Not shown: some 2% with an inconclusive outcome. The sample holds actives, similar compounds and a random draw of the others, so the mix is not that of the screen.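 How the source made its calls: active means normalized GFP-positive differentiation at or above the plate's own cutoff, the solvent-only control mean plus 3 SD; inconclusive means no clear call, values can overlap the other calls; inactive means the rest.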

Assay: HoxA9-arrested leukemia cell differentiation promoters – flow cytometry, MLPCN library, primary screen (AID 624256);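 on GFP+ MAC1+ double positive: cells exposed to compound for four days before flow analysis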;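 on normalized GFP-positive differentiation: cells exposed to compound for four days before flow analysis; 0% = DMSO wells and 100% = fulvestrant positive control at 5 µM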
Conditions: ER-HoxA9 myeloid progenitors, lysozyme-GFP differentiation, at 10 µM; GFP+ MAC1+ double positive: measured here: differentiation confirmed by MAC1 staining, stronger effect = higher value; normalized GFP-positive differentiation: stronger effect = higher value

Compound	GFP+ MAC1+ double positive	outcome	normalized GFP-positive differentiation
CCN(CC)S(=O)(=O)c1ccc(N2CCCC2)c(NC(=O)c2ccc([N+](=O)[O-])o2)c1	5.1%	–	56% (active)
CC(=O)c1c(C)[nH]c(C(=O)NCCCN2CCCC2)c1C	0.6%	inactive	–
COC(=O)C[C@@H]1C=C[C@@H](NC(=O)c2ccc3c(c2)OCO3)[C@@H](CO)O1	3.1%	inactive	–
COc1ccc(-c2ccc(C(=O)NCCN3CCOCC3)c3occc23)c(C)c1	1%	inactive	–
O=C(NCc1cccnc1)c1cc(C2CCCN(C(=O)CCCc3ccccc3)C2)on1 (stereo not given)	0.8%	inactive	–
COC(=O)C1(C(=O)OC)C[C@H](c2ccccc2)N(Cc2ccccc2OC)[C@@H]1c1ccccc1	1.5%	inactive	–
C[C@H]1COc2cc(N3CCSCC3)ccc2S(=O)(=O)N1	0.8%	inactive	–
CCCN1C2=C(C(=O)CCC2)C(c2ccc(O)c(Br)c2)C2=C1CCCC2=O	3.4%	–	78.6% (active)
COCCNc1ncnc2c1ncn2[C@H]1CN(CCN2CCOCC2)C[C@@H](CO)O1	1.1%	inactive	–
O=C(Nn1c(-c2ccc(Cl)cc2)nc2ccccc2c1=O)c1cccnc1Cl	2.1%	–	151% (active)
CC[n+]1cc(C)ccc1/C=C/c1ccc(N(C)C)cc1	14.3%	–	385% (active)
CC(=O)c1c(C)[nH]c(C(=O)NCc2ccc(C)cc2)c1C	1.3%	inactive	–
CNC(=S)NNC(=O)c1oc2nc(-c3ccccc3)cc(-c3ccco3)c2c1N	2.3%	inactive	–
COC(=O)c1c(C)[nH]c(C(=O)/C=C/c2ccc(Cl)cc2)c1C	0.4%	inactive	–
CCOc1ccc(CCN2C(=O)C(=O)N([C@@H](CC(C)C)CN3CCC[C@H]3CN3C(=O)C(=O)NC[C@@H]3Cc3ccccc3)C[C@@H]2CC(C)C)cc1	1.6%	inactive	–
CC1CCCN(C(=O)Cn2c(=O)oc3cc(S(=O)(=O)N4CCCCC4C)ccc32)C1 (stereo not given)	2.1%	inactive	–
CO/N=C/CC(=O)c1ccc(OC)cc1	0.8%	inactive	–
Cc1cc(=O)oc(C)c1C(=O)NCc1ccc(F)cc1	9.2%	inactive	–
CCOC(=O)C1=CCC2C(=O)N(Cc3ccccc3)C(=O)C12 (stereo not given)	1.7%	inactive	–
Cc1cccn2c(=O)c(/C=C3\SC(=S)N(CC(C)C)C3=O)c(NCCCOC(C)C)nc12	6%	–	235% (active)
COC(=O)[C@]12CCCCC=C1N(CCC1=CCCCC1)C(=O)[C@H](CC(=O)NCC1CCCCC1)C2	1.7%	inactive	–
Cc1cccc(C)c1NC(=O)C(c1cccc(F)c1)N1CCN(C)CC1 (stereo not given)	2.3%	inactive	–
Cc1ccc(-n2nc3cc(C)c(NC(=O)c4cccnc4)cc3n2)cc1	5.5%	–	15.8% (active)
CSc1ncccc1C(=O)Nc1ccc2c(c1)OCO2	1%	inactive	–
Cc1cc(Br)cn2c(Cc3cccc(F)c3)c(-c3cccc(Br)c3)nc12	0.6%	inactive	–

Compound	GFP+ MAC1+ double positive	outcome	normalized GFP-positive differentiation
CCCCCn1nnnc1-c1nc2cc3ccccc3cc2[nH]c1=O	1.8%	inactive	–
CCOC(=O)CNC(=O)c1nn(-c2cccc(OC)c2)c(=O)c2ccccc12	0.7%	inactive	–
CN(C)c1ccc(C=C2C(=O)OC3(CCCC3)OC2=O)cc1	0.1%	inactive	–
COc1cc(C2CC(=O)c3cnc(NC(C)=O)nc3C2)cc(OC)c1OC (stereo not given)	0.9%	inactive	–
CSc1ccc(CN2CCC2(C)C(=O)NCc2ccccc2Br)cc1 (stereo not given)	0.7%	inactive	–
CC(C)C1C(=O)N(Cc2cn(CCC3OCCO3)nn2)CCS(=O)(=O)N1Cc1ccc(-c2ccccc2C(F)(F)F)cc1 (stereo not given)	1.5%	inactive	–
CCCOC(=O)Cc1c(O)c2ccccc2[nH]c1=O	0.6%	inactive	–
O=C(COC(=O)c1ccccc1O)NCc1ccco1	0.8%	inactive	–
Cc1scc(C(=O)NNC(=S)NCc2ccccc2)c1C	0.2%	inactive	–
Cc1nc(Nc2ccc3c(c2)OCCO3)c2nnn(Cc3ccccc3Cl)c2n1	18.1%	–	21.9% (active)
O=C1Nc2ccccc2-n2nnnc2C1N1CCN(c2cccc(C(F)(F)F)n2)CC1 (stereo not given)	1.4%	inactive	–
O=C(N[C@@H](Cc1ccccc1)C(=O)OCc1ccccc1)c1nc[nH]c1C(=O)N[C@@H](Cc1ccccc1)C(=O)OCc1ccccc1	0.2%	inactive	–
S=c1[nH]nc(-c2cccs2)n1/N=C/c1cn(-c2ccccc2)nc1-c1ccc(Cl)cc1	0.1%	inactive	–
Nc1nc2c(Br)ccc(Br)c2cc1C(=O)NCCc1ccccc1	0.7%	inactive	–
CCN(Cc1cc2cc(C)ccc2[nH]c1=O)S(=O)(=O)c1ccccc1	0.4%	inactive	–
COc1ccccc1CNC(=O)C1CCN(S(C)(=O)=O)CC1	0.7%	inactive	–
Cc1ccc(S(=O)(=O)N2CCCCC2)cc1NC(=O)c1cccnc1	1.2%	inactive	–
Cc1cccnc1C(NC(=O)C1CCN(Cc2ccc(Cl)c(Cl)c2)CC1)c1ccc(Cl)cc1 (stereo not given)	0.8%	inactive	–
COC(=O)c1ccc2nc(-c3ccc(F)cc3)c(Cc3ccc(C)cc3)n2c1	0.7%	inactive	–
CC(C)CC(COCc1ccc(Cl)cc1)N1CCN(C(=O)c2ccc(C(F)(F)F)cc2)CCC1=O (stereo not given)	5.1%	–	7.54% (active)
COCOc1cccc(CN2CCC(C)(Oc3ccc(SC)cc3)C2)c1 (stereo not given)	0.7%	inactive	–
O=C(c1ccco1)N1CCN(C(=O)C2CC(c3ccc(F)cc3)=NO2)CC1 (stereo not given)	12.6%	–	34.4% (active)
O=C1CCCCN1CCCC(=O)N1CCCC(Nc2ccc(F)cc2)C1 (stereo not given)	45%	–	233% (active)
CNC[C@H]1OCc2cnnn2CCCC(=O)N([C@H](C)CO)C[C@@H]1C	0.8%	inactive	–
O=C(O)COc1nsnc1N1CCOCC1	0%	inactive	–
